Measured values from PubChem BioAssay AID651730 (NMMLSC, 2012).

Assay: V-ATPase regulators in yeast, S. cerevisiae, pHLuorin, powder sets 2-3, dose response (AID 651730)
Conditions: S. cerevisiae vacuolar pH, pHluorin fluorescence; series mostly up to 100 µM; response, percent: at the top concentration; call rule not given here

response, percent, inactive:
O=C(Nc1ccccc1N1CCOCC1)c1ccc(-c2ccccc2)o1 0.32%
CS(=O)(=O)c1ccc(C(=O)Nc2ccccc2N2CCOCC2)o1 3.26%
CC(C)(C)c1ccc(C(=O)N2CCN(c3nc4ccc(F)cc4s3)CC2)o1 4.73%
N#Cc1cccc(C(=O)Nc2ccccc2N2CCOCC2)c1 0.04%
O=C(c1ccc(-c2ccccc2)o1)N1CCN(c2nc3ccc(F)cc3s2)CC1 -0.43%
COCc1ccc(C(=O)N2CCN(c3nc4ccc(F)cc4s3)CC2)o1 -1.66%
Cc1ccnc(C(=O)Nc2ccccc2N2CCOCC2)c1 0.06%
CN(C)Cc1cccc(C(=O)Nc2ccccc2N2CCOCC2)c1 -2.4%
Cc1cccc(C(=O)Nc2ccccc2N2CCOCC2)n1 0.96%
O=C(c1cc(Cl)ccn1)N1CCN(c2nc3ccc(F)cc3s2)CC1 -4.21%
CN(C)C(=O)c1cccc(C(=O)N2CCN(c3nc4ccc(F)cc4s3)CC2)c1 3.4%
CN(C)Cc1cccc(C(=O)N2CCN(c3nc4ccc(F)cc4s3)CC2)c1 -4.07%
Cc1ccc(C(=O)N2CCN(c3nc4ccc(F)cc4s3)CC2)o1 0.15%
O=C(c1cccc(C(F)(F)F)n1)N1CCN(c2nc3ccc(F)cc3s2)CC1 5.41%
O=C(c1ccc(C(F)(F)F)o1)N1CCN(c2nc3ccc(F)cc3s2)CC1 -1.21%
CS(=O)(=O)Cc1cccc(C(=O)N2CCN(c3nc4ccc(F)cc4s3)CC2)c1 1.15%
CN(C)S(=O)(=O)c1cccc(C(=O)Nc2ccccc2N2CCOCC2)c1 -1.05%
CN(C)S(=O)(=O)c1cccc(C(=O)N2CCN(c3nc4ccc(F)cc4s3)CC2)c1 8.43%
NC(=O)c1cccc(C(=O)Nc2ccccc2N2CCOCC2)c1 1.11%
COCc1cccc(C(=O)Nc2ccccc2N2CCOCC2)c1 3.7%
NS(=O)(=O)c1ccc(C(=O)N2CCN(c3nc4ccc(F)cc4s3)CC2)o1 0.11%
NS(=O)(=O)c1cccc(C(=O)Nc2ccccc2N2CCOCC2)c1 -3.19%
O=C(Nc1ccccc1N1CCOCC1)c1ccc(Br)o1 -7.84%
O=C(c1cc(CO)ccn1)N1CCN(c2nc3ccc(F)cc3s2)CC1 0.47%
COCc1cccc(C(=O)N2CCN(c3nc4ccc(F)cc4s3)CC2)c1 0.01%
NC(=O)c1ccc(C(=O)N2CCN(c3nc4ccc(F)cc4s3)CC2)o1 -1.73%
Nc1cncc(C(=O)N2CCN(c3nc4ccc(F)cc4s3)CC2)n1 -13.4%
O=C(c1cccc(Br)n1)N1CCN(c2nc3ccc(F)cc3s2)CC1 3.71%
Cc1ccnc(C(=O)N2CCN(c3nc4ccc(F)cc4s3)CC2)c1 1.25%
NS(=O)(=O)c1cccc(C(=O)N2CCN(c3nc4ccc(F)cc4s3)CC2)c1 -1.45%
O=C(Nc1ccccc1N1CCOCC1)c1cccc(Cl)n1 -5.31%
